Assay results taken from PubChem BioAssay (EPA / NIEHS).
Several values for one entry are separate records, joined by “and”; a condition that tells them apart may be missing. Equal values may be shown once. Some structures have more than one record in an assay (separate samples or runs), and their calls can disagree. Activity calls are given as the source filed them. How the source made its calls: active means hit-call score of the fitted dose curve at least 0.9, where 1 is the maximum; inactive means score below 0.9.

Assay: ATG_GRE_CIS: Attagene CIS-FACTORIAL HepG2 Assay for human Glucocorticoid Response Elements (GRE) (AID 2282947)
Settings: HepG2 GRE cis-reporter, Attagene multiplex mRNA; AC50: actives raise or lower the signal unless noted; outcome: actives raise or lower the signal unless noted
Experimental: ATG_CIS is a cell-based, multiplexed-readout assay that uses HepG2, a human liver cell line, with measurements taken at 24 hours after chemical dosing in a 24-well plate.ATG_GRE_CIS is one of 52 assay component(s) measured or calculated from the ATG_CIS assay. It is designed to make measurements of mRNA induction, a form of inducible reporter, as detected with fluorescence intensity signals by Reverse transcription polymerase chain reaction (RT-PCR) and Capillary electrophoresis technology.Data from the assay component ATG_GRE_CIS was analyzed into 1 assay endpoint. This assay endpoint, ATG_GRE_CIS, was analyzed with bidirectional fitting relative to DMSO as the negative control and baseline of activity. Using a type of inducible reporter, measures of mRNA for gain or loss-of-signal activity can be used to understand the reporter gene at the transcription factor-level as they relate to the gene NR3C1. Furthermore, this assay endpoint can be referred to as a primary readout, because this assay has produced multiple assay endpoints where this one serves a reporter gene function. To generalize the intended target to other relatable targets, this assay endpoint is annotated to the nuclear receptor intended target family, where the subfamily is steroidal.
Human liver HepG2 cells are transiently transfected with multiple reporter transcription units (MRTUs) in 6-well plates using FuGene 6 reagent (Roche; 3 ml FuGene/1 mg DNA). The MRTU constructs are regulated by a cis-regulating element (promoter). […] A major difference between the CIS and TRANS system is that in CIS activities of endogenous TFs are measured, whereas the TRANS assay evaluates changes in activities of exogenous, chimeric NR-Gal4 proteins. […] At the end of 24 hour incubation, total RNA was isolated using TriZol reagent (Invitrogen). The isolated RNA is then reverse-transcribed using oligo(dT) primer and Mo-MLV reverse transcriptase (Invitrogen) with DNAse I (Ambion) treatment for 30 min. The one-tenth of the produced cDNA was amplified by PCR using Taq DNA polymerase (Invitrogen) and two reporter sequence-specific primers. The PCR products were fluorescently labeled by primer extension with 6-arboxyfluorescein (6-FAM) 5'-labeled reporter sequence-specific primer (2 min at 95 C, 20 s at 68 C and 10 min at 72 C) and these products were digested with 5U of HpaI (New England Biolabs) for 2h at 37 C. The fragments were purified using Qiaquick PCR columns (Qiagen), analyzed on an ABI 3130xL genetic analyzer (Applied Biosystems) with peak positions identified by using a set of X-rhodamine (ROX)-labeled MapMarker1000 molecular weight standards (BioVentures). The raw capillary electrophoresis data was processed using Attagraph software (Attagene).

Structure (SMILES) | outcome | AC50
CC1COCc2cc3c(cc21)C(C)(C)C(C)C3(C)C (stereo not given) | inactive | 
O=P(O)(O)CCC(F)(F)C(F)(F)C(F)(F)C(F)(F)C(F)(F)C(F)(F)C(F)(F)C(F)(F)F | inactive | 
NS(=O)(=O)O | inactive | 
CCO[Si](CCC1CCC2OC2C1)(OCC)OCC (stereo not given) | inactive | 
CC(C)(C)c1ccc(CCC=O)cc1 | inactive | 
CCCC=O | inactive | 
CC(O)COc1ccccc1 (stereo not given) | inactive | 
CS(=O)(=O)c1ccc([C@@H](CC2CCCC2)C(=O)Nc2cnccn2)cc1Cl | inactive | 
CCCCCCCCCCCC[N+](C)(C)CCCCCCCCCCCC | inactive | 
CCCCc1oc2ccccc2c1C(=O)c1cc(I)c(OCCN(CC)CC)c(I)c1 |  | 141 µM (active)
Nc1ccc(O)c(C(=O)O)c1 | inactive | 
COCN(COC)c1nc(N(COC)COC)nc(N(COC)COC)n1 | inactive | 
CC(C)(C)c1ccc(O)c(O)c1 | inactive | 
CCCCN(C)C | inactive | 
Nc1cc(Cl)c(-c2cc(Cl)c(N)cc2Cl)cc1Cl | inactive | 
Cc1[nH]nc2c1N=C(c1ccccc1Cl)c1cc([N+](=O)[O-])ccc1N2 | inactive | 
CCC(C)c1ccccc1O (stereo not given) | inactive | 
O=C(Nc1ccc(Cl)c(Cl)c1)c1cc(Cl)cc(Cl)c1O | inactive | 
Cc1ccccc1OCC(=O)O | inactive | 
CN(C)CCOC(c1ccccc1)c1ccccc1 | inactive | 

Structure (SMILES) | outcome | AC50
COc1cccc(O)c1 | inactive | 
Brc1cc(Br)c(Oc2c(Br)cc(Br)c(Br)c2Br)cc1Br | inactive | 
CCCCCCCC(OC)OC | inactive | 
O=C(O)CCC(F)(F)C(F)(F)C(F)(F)C(F)(F)C(F)(F)C(F)(F)F | inactive | 
CCCCCCCCCCCCCCCCCC[N+](C)(C)Cc1ccccc1 |  | 79.2 µM (active)
CCC(=O)C=Cc1ccc(OC)cc1 | inactive | 
Cc1cncc(C)c1 | inactive | 
CC1CCC(C(=O)O)CC1 (stereo not given) | inactive | 
COC(O)c1ccccc1 (stereo not given) | inactive | 
C=CC(=O)OCCN(CC)CC | inactive | 
O=C1Cc2ccccc2N1c1c(Cl)cccc1Cl | inactive | 
CC(=O)CC(C)C | inactive | 
O=C(O)c1cccc(C(=O)O)n1 | inactive | 
NCc1cccc(CN)c1 | inactive | 
C[N+](C)(CCCNS(=O)(=O)CCC(F)(F)C(F)(F)C(F)(F)C(F)(F)C(F)(F)C(F)(F)F)CC(=O)[O-] | inactive | 
CC(C)(c1ccc(Oc2ccc(N)cc2)cc1)c1ccc(Oc2ccc(N)cc2)cc1 | inactive | 
O=C1c2ccc(O)c(O)c2C(=O)c2c(O)ccc(O)c21 | inactive | 
O=C(C=C(O)C(F)(F)F)C(F)(F)F | inactive | 
NC(=NCCCCCCN=C(N)/N=C(\N)Nc1ccc(Cl)cc1)/N=C(\N)Nc1ccc(Cl)cc1 | inactive | 23.2 µM (active) and 25.6 µM (active)
